In all, about 340,000 compounds went through this assay and about 4,200 (1.2%) were called active. For the sample, actives were picked, then their nearest neighbours and some compounds at random. A number with no mark means an inactive call.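 The calls were made as follows: active = inhibition above the mean of all tested compounds plus 3 SD (cut at about 24% in these data); inactive = the rest.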

The assay deals with Platelet-activating factor acetylhydrolase IB subunit alpha2 (Homo sapiens) (UniProt P68402). Put plainly: inhibition of PAF acetylhydrolase 1b subunit 2 – biochemical, fluorescence polarization, human, primary screen (AID 492953).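 Also: 0% = enzyme with DMSO and 100% = wells lacking PAFAH1B2.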 Particulars: recombinant PAFAH1B2, FP-rhodamine activity probe, at 3.39 µM, active compounds read high.
Sequence of Platelet-activating factor acetylhydrolase IB subunit alpha2 (Homo sapiens) (P68402 whole entry, looked up): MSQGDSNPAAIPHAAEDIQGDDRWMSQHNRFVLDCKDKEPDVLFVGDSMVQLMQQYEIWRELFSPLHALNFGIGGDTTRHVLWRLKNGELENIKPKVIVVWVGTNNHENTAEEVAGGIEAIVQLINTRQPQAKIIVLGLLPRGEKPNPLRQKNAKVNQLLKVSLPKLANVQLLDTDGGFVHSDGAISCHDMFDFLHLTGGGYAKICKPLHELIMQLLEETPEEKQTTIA
For the molecule `CCOCc1nnc(NC(=O)CSc2ccc(C)cc2)s1`, the inhibition (in general, the drop in the measured response relative to a control, in per cent) was -28.2%.

For the molecule `O=C(COc1cccc(-n2cnnn2)c1)NCCC1=CCCCC1`, the inhibition is 10.3%.

As for `Cc1ccc(S(=O)(=O)NC(=O)Nc2nc(-c3ccc(F)c(F)c3)cs2)cc1`, the inhibition was 30.1% (active).

In the case of `CC(=O)N1CCN(S(=O)(=O)c2cccc(C(=O)NC3CCC(C)CC3)c2)CC1` (configuration not stated), the inhibition was 5.89%.

Consider `CCCc1cc(=O)[nH]c(SCc2cc(=O)oc3c(C)c(C)ccc23)n1`, for which the inhibition is -0.37%.

As for `N#Cc1c(-c2ccccc2)nc(SCc2cccc(C(F)(F)F)c2)[nH]c1=O`, the inhibition is 14.2%.

On to `O=C(O)/C=C/C(=O)NNc1ccc([N+](=O)[O-])cc1`, for which the inhibition was 4.93%.

Turning to `O=C(CCC(=O)c1ccccc1)NCc1cccc(C(F)(F)F)c1`, the inhibition was 2.04%.

As to `O=C1CN(C(=O)COC(=O)C2CC(=O)N(Cc3ccco3)C2)c2ccccc2N1` (configuration not stated), the inhibition is -0.96%.

As to `O=C(CNC1CCCCC1)NCC1(c2ccccc2)CCCC1`, the inhibition is 26.9% (active).

As for `CC(/C=C/c1ccccc1)=N\NC(=O)C1CC1(C)c1ccccc1` (configuration not stated), the inhibition is 6%.

With `CCN(C(=O)CN1CCN(Cc2ccccc2)CC1)c1c(N)n(Cc2ccccc2)c(=O)[nH]c1=O`, the inhibition is -0.83%.

`Cc1cccc(NS(=O)(=O)c2ccc([N+](=O)[O-])cc2)n1`: the inhibition is 1.97%.

In the case of `COc1ccc(S(=O)(=O)NCCCc2ccccc2)cc1`, the inhibition is 13.7%.

Turning to `Cn1c(=O)c(=O)n(C)c2cc(S(=O)(=O)CCC(=O)N3CCCCC3)ccc21`, the inhibition was 5.13%.

As for `CCc1ccc(NC(=O)CN2C(=O)CSC2=O)cc1`, the inhibition is 4.64%.

For the molecule `COC(=O)c1sccc1NS(=O)(=O)c1ccc(F)cc1F`, the inhibition is 0.87%.

On to `O=C(/C=C/c1ccccc1[N+](=O)[O-])OCC(=O)N1CCCC1`, for which the inhibition was 0.91%.

For the molecule `CC1CN(Cc2ccco2)C(=S)N(c2ccccc2)C1=O` (configuration not stated), the inhibition was 5.61%.

Take `COc1cc2c(cc1OC)C(Cc1cc(OC)c(OC)cc1[N+](=O)[O-])=NCC2`: the inhibition was 0.33%.

As for `Cc1ccc(-c2cc(=O)[nH]c(NCc3ccccc3)n2)cc1`, the inhibition is 24.5% (active).

`Cc1ccc(S(=O)(=O)NCCC(c2ccccc2)c2ccccc2)cc1C(=O)O`: the inhibition is 29% (active).

On to `CC(C=Cc1ccccc1)=NNS(=O)(=O)c1ccc([N+](=O)[O-])cc1`, for which the inhibition is 6.62%.

`O=C(O)CCn1cc(/C=C/C(=O)c2ccc(Cl)cc2)c(-c2cccc(Br)c2)n1`: the inhibition is 51.4% (active).

Regarding `Cc1ccc(C(=O)N/C(=C/c2ccc(-c3cccc([N+](=O)[O-])c3)o2)C(=O)NCCCN(C)C)cc1`, the inhibition was 1.95%.

`N#Cc1c(-c2ccc(F)cc2)nc(-c2ccccc2)[nH]c1=O`: the inhibition is 1.36%.

Regarding `COc1cccc(C(=O)Nc2nnc(S(=O)(=O)N(C)c3ccccc3)s2)c1`, the inhibition was -2.38%.

As for `Cc1c(C(=O)OCC(=O)N(CCC#N)c2ccccc2)oc2c1ccc1ccccc12`, the inhibition is -1.31%.

On to `Cc1ccc(NS(=O)(=O)c2cc3c(cc2C)NC(=O)CO3)cc1`, for which the inhibition is 6.94%.

Take `CC(C)(C)c1ccc(C(=O)N2CCN(CCNC(=O)C(=O)Nc3ccc(F)cc3)CC2)cc1`: the inhibition is 0.31%.

As for `CCc1ccc2[nH]c(=O)c(Cc3ccccc3)c(O)c2c1`, the inhibition was 24.7% (active).

Take `O=C(c1ccc(Cl)c(S(=O)(=O)N2CCCCC2)c1)N1CCCCCC1`: the inhibition was -0.08%.

For `CC(=O)NCC(=O)N(Cc1ccco1)C1(C(=O)NC2CCCC2)CCCCC1`, the inhibition is 1.82%.

On to `COc1cc(CC(=O)Nc2nc(-c3ccc(F)c(F)c3)cs2)cc(OC)c1OC`, for which the inhibition was 1.73%.

Turning to `Cc1ccc(C(=O)NCC(=O)OCC(=O)NC2CCCCCCC2)cc1`, the inhibition was -0.8%.

Regarding `CSCc1cc(N2CCOCC2)nc(SCc2ccc(Cl)cc2Cl)n1`, the inhibition was 10.7%.

On to `CC1(C(=O)OCC(=O)Nc2ncc(Cl)cc2Cl)CC1(Cl)Cl` (configuration not stated), for which the inhibition is 2.15%.

For `COc1cc(C(=O)NCC2(c3ccccc3)CCCC2)ccc1OC(C)C`, the inhibition was 69.7% (active).

Take `C=CCNC(=O)CCCOc1cccc(C)c1`: the inhibition was -2.13%.

In the case of `O=C(O)c1[nH]c2ccccc2c1C(c1cccc(O)c1)c1c(C(=O)O)[nH]c2ccccc12`, the inhibition is 94.6% (active).

On to `Cc1ccc(N(CCC(=O)O)S(=O)(=O)c2cccc(C(F)(F)F)c2)cc1`, for which the inhibition is 19.6%.

In the case of `COCC1CCN(C(=O)C2CCC(=O)N(Cc3cccc(C(F)(F)F)c3)C2)CC1` (configuration not stated), the inhibition is -0.17%.

Regarding `COCCSc1nnc(NC(=O)c2cc(OC)c(OC)cc2[N+](=O)[O-])s1`, the inhibition is 4.45%.

For the molecule `CCCCN(C(=O)CSCc1ccc(C)cc1)c1c(N)n(Cc2ccccc2)c(=O)[nH]c1=O`, the inhibition is 8.05%.

Turning to `COc1ccc(S(=O)(=O)NCCc2cc3ccc(C)c(C)c3[nH]c2=O)cc1`, the inhibition is 24.7% (active).

`COc1ccc(-c2c(C)cc3oc(=O)cc(-c4ccccc4)c3c2C)cc1C=O`: the inhibition is -1.53%.

Turning to `Nc1scc(-c2ccncc2)c1Cl`, the inhibition is 89.9% (active).

`Cc1ccccc1NC(=O)N1CCCC1C(=O)NCc1ccccc1` (configuration not stated): the inhibition is 3.76%.

As for `CCC(C)[C@H]1COCCS(=O)(=O)N1Cc1ccc(C)cc1` (some centres not stated), the inhibition is 7.04%.

In the case of `CN(CC(=O)Nc1ccc(Cl)cc1)C(=O)CNC(=O)c1ccc2ccccc2c1`, the inhibition is 29% (active).

Regarding `CC(C)C(c1nnnn1CCc1ccccc1)N1CCN(C(=O)c2ccco2)CC1` (configuration not stated), the inhibition was 3.54%.

As for `COc1ccc(CCNS(=O)(=O)c2cccc([N+](=O)[O-])c2)cc1`, the inhibition was 13.1%.

Regarding `COc1ccccc1C(=O)NCC(=O)OCC(=O)NNC(=O)c1ccc(Br)cc1`, the inhibition was 4.05%.

In the case of `CC(=O)NC1=NC(=O)CS1`, the inhibition is -3.07%.

`CN1C(C)(C)CC(NC(=O)CCC(=O)NC2CC(C)(C)N(C)C(C)(C)C2)CC1(C)C`: the inhibition was 2.28%.

Take `O=C1/C(=C\c2ccc(O)cc2)CCC1CNc1ccc(Cl)cc1` (configuration not stated): the inhibition was -1.51%.

Consider `O=C(CCS(=O)(=O)c1ccccc1)NC1CCCC1`, for which the inhibition is 5.22%.

`CN(CCCNC(=O)CN1C(=O)CC(C)(C)S(=O)(=O)c2ccccc21)C1CCCCC1`: the inhibition is 5.24%.

On to `COc1cccc(C=CC(=O)C=CC=Cc2ccccc2)c1`, for which the inhibition is -1.3%.

For the molecule `Cc1cc(=O)[nH]c(SCc2cc(Cl)ccc2OC(F)F)n1`, the inhibition was 26.4% (active).

As for `COc1cc(CNc2ncn[nH]2)ccc1OCc1ccccc1C`, the inhibition is -0.89%.

For `CN(CC(=O)Nc1ccc(Cl)cc1)C(=O)c1ccc(COc2ccccc2)cc1`, the inhibition is 7.71%.

Consider `COc1cc(Cl)c(C)cc1NC(=O)COC(=O)c1cc(SC)ccc1Cl`, for which the inhibition is -3.93%.

For `CCCS(=O)(=O)Nc1c(C(=O)O)[nH]c2ccccc12`, the inhibition is 1.36%.

Consider `O=C(CC(=O)c1cccnc1)c1ccccc1`, for which the inhibition is 0.07%.

Regarding `COc1ccccc1C(=O)Nc1ccnn1C1CCN(Cc2cnn(C)c2)CC1`, the inhibition is 4.33%.

Turning to `CC(=O)COc1ccc2c(-c3ccccc3)cc(=O)oc2c1`, the inhibition was -1.64%.

Turning to `Cn1cccc1C(=O)NNC(=O)COc1ccc(Br)cc1`, the inhibition is 6.31%.

For `O=C(Nc1ccccc1)N1CCC(C(=O)N2CCN(Cc3ccccc3)CC2)CC1`, the inhibition was 0.85%.

Turning to `Cc1cccc(NS(=O)(=O)c2ccc(C)c(C(=O)NCC(c3ccccc3)N(C)C)c2)c1` (configuration not stated), the inhibition was 6.63%.

Regarding `Cc1ccc(NC(=S)NCCc2ccc(Cl)cc2)c(C)c1`, the inhibition is 24.7% (active).

Take `O=C1N[C@@H](c2ccccc2)COC(=O)[C@H](Cc2ccc(F)cc2)C/C=C\C[C@@H]1CC(=O)N(CCO)Cc1ccccc1`: the inhibition is 4.49%.

For `Oc1oc(-c2ccccc2Br)nc1/C=N/c1ccccn1`, the inhibition is 1.69%.

Consider `C=CCNC(=O)CCCC(=O)NCC=C`, for which the inhibition is 2.09%.

For `CCO/N=C(/C)c1c(O)cc(-c2ccccc2)n(-c2ccccc2)c1=O`, the inhibition was 7.22%.

Regarding `Cn1cc(C2OC(=O)c3ccccc32)c2ccccc21` (configuration not stated), the inhibition is 0.55%.

Regarding `COc1ccccc1N1CCN(S(=O)(=O)c2ccc(Cl)cc2)CC1`, the inhibition is 31.7% (active).

Turning to `Cc1ccc(S(=O)(=O)N2CCN(S(=O)(=O)N3CCOCC3)CC2)cc1`, the inhibition was 2.69%.

Regarding `O=[N+]([O-])c1ccc(NCCCO)c(C(F)(F)F)c1`, the inhibition was 6.89%.

On to `Cc1ccc(S(=O)(=O)N2CCN(C(=O)CN3C(=O)NC(C)(c4ccc(Cl)cc4)C3=O)CC2)c(C)c1` (configuration not stated), for which the inhibition was 5.07%.

As for `O=C1C(Cl)=C(Oc2ccccc2)C(=O)c2ccccc21`, the inhibition was 33.9% (active).

For `Cc1ccc(S(=O)(=O)NCCNC(C)c2ccc(Br)cc2)cc1` (configuration not stated), the inhibition is 23%.

As for `COc1ccc(C)cc1NC(=S)Nc1ccccc1SC`, the inhibition was 9.46%.

Consider `Oc1ccc(N=Nc2nccs2)c(O)c1`, for which the inhibition is 35.3% (active).

Take `O=C(O)c1cc(S(=O)(=O)N2CCCCCC2)c(Cl)cc1Cl`: the inhibition was 24.3% (active).

Take `O=c1[nH]c2ccccc2s1`: the inhibition was 4.32%.

As for `CC(=O)CC(CC(=O)NC1CCCCC1)c1ccccc1` (configuration not stated), the inhibition is 5.22%.

Regarding `Nc1cc(N)nc(SCc2ccc(Cl)cc2)n1`, the inhibition was 24.1%.

For the molecule `O=C(O)c1ccc(-n2cccc2)cc1O`, the inhibition was 4.37%.

`NS(=O)(=O)c1ccc(N=Nc2c(O)[nH]c3ccc(Br)cc23)cc1`: the inhibition is 11.8%.

As for `CCCSc1nsc(N)n1`, the inhibition is 3.46%.

Consider `Cc1ccc(CSc2nc(-c3ccccc3)c(C#N)c(=O)[nH]2)cc1`, for which the inhibition was 24.4% (active).

For the origin of these results see PubChem BioAssay AID492953 (The Scripps Research Institute Molecular Screening Center, 2010).
